Source: PubChem BioAssay
A number with no mark means an inactive call. Activity calls are given as the source filed them.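 How the source made its calls: active means normalized viability below 100% at a tested concentration; inactive means the rest.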

Experiment: ovarian cancer cell viability with rucaparib, profiling panel, oncology-focused library, rucaparib conditional (AID 1508598)
Conditions: patient-derived ovarian cancer cells, CellTiter-Glo viability, 144 h; at 0.0195 µM; OCI-C5x cells; without rucaparib; hits give low values

Compound | viability
O=c1[nH]c(=O)n([C@@H]2C[C@H](O)[C@@H](CO)O2)cc1F | 111%
COc1cccc2c1C(=O)c1c(O)c3c(c(O)c1C2=O)C[C@@](O)(C(C)=O)C[C@H]3O[C@H]1C[C@H](N)[C@H](O)[C@H](C)O1 | 201%
C[C@]12CC[C@H]3c4ccc(O)cc4CC[C@H]3[C@@H]1CC[C@H]2O | 115%
CC1=C(/C=C/C(C)=C\C=C\C(C)=C/C(=O)O)C(C)(C)CCC1 | 106%
CC(C)CC(CC(=O)NO)C(=O)N[C@@H](Cc1ccc2ccccc2c1)C(=O)N[C@@H](C)C(=O)NCCN (stereo partly specified) | 120%
COc1cccc2c1C(=O)c1c(O)c3c(c(O)c1C2=O)C[C@@](O)(C(=O)CO)C[C@H]3O[C@H]1C[C@H](N)[C@@H](O)[C@H](C)O1 | 75.5% (active)
COc1ccc(C2=N[C@H](c3ccc(Cl)cc3)[C@@H](c3ccc(Cl)cc3)N2C(=O)N2CCNC(=O)C2)c(OC(C)C)c1 | 105%
CO[C@H]1C[C@H]2CC[C@@H](C)[C@@](O)(O2)C(=O)C(=O)N2CCCC[C@H]2C(=O)O[C@H]([C@H](C)C[C@@H]2CC[C@H](OC(=O)C(C)(CO)CO)[C@H](OC)C2)CC(=O)[C@H](C)/C=C(\C)[C@@H](O)[C@@H](OC)C(=O)[C@H](C)C[C@H](C)/C=C/C=C/C=C/1C | 88.2% (active)
O=C(O)c1cc(I)ccc1NC(=O)[C@H](Cc1ccccc1)NCc1ccccc1 | 116%
Nc1ncn([C@@H]2O[C@H](CO)[C@@H](O)[C@@H]2O)c(=O)n1 | 129%
CO[C@H]1C[C@@H]2CC[C@@H](C)[C@@](O)(O2)C(=O)C(=O)N2CCCC[C@H]2C(=O)O[C@H]([C@H](C)C[C@@H]2CC[C@@H](O)[C@H](OC)C2)CC(=O)[C@H](C)/C=C(\C)[C@@H](O)[C@H](OC)C(=O)[C@H](C)C[C@H](C)/C=C/C=C/C=C/1C | 95.6% (active)
CC(=O)OCC(=O)[C@]1(O)[C@H](C)C[C@H]2[C@@H]3CCC4=CC(=O)C=C[C@]4(C)[C@]3(F)[C@H](O)C[C@@]21C | 123%
CC[C@]1(O)C[C@@H]2CN(CCc3c([nH]c4ccccc34)[C@@](C(=O)OC)(c3cc4c(cc3OC)N(C=O)[C@H]3[C@@](O)(C(=O)OC)[C@H](OC(C)=O)[C@]5(CC)C=CCN6CC[C@@]43[C@@H]65)C2)C1 | 29% (active)
C[C@@]12CC[C@H]3c4ccc(O)cc4C[C@@H](CCCCCCCCCS(=O)CCCC(F)(F)C(F)(F)F)[C@H]3[C@@H]1CC[C@@H]2O (stereo partly specified) | 108%
CC(=O)O[C@@]1(C(C)=O)CC[C@H]2[C@@H]3C[C@H](C)C4=CC(=O)CC[C@]4(C)[C@@H]3CC[C@@]21C | 118%
CC(=O)O[C@]12CO[C@@H]1C[C@H](O)[C@]1(C)C(=O)[C@H](O)C3=C(C)[C@H](OC(=O)[C@H](O)[C@@H](NC(=O)OC(C)(C)C)c4ccccc4)C[C@](O)([C@H](OC(=O)c4ccccc4)C21)C3(C)C (stereo partly specified) | 35.3% (active)
CCC1=CC2CN(C1)Cc1c([nH]c3ccccc13)[C@@](C(=O)OC)(c1cc3c(cc1OC)N(C)[C@H]1[C@@](O)(C(=O)OC)[C@H](OC(C)=O)[C@]4(CC)C=CCN5CC[C@@]31[C@H]54)C2 (stereo partly specified) | 33.7% (active)
CC(=O)O[C@H]1C(=O)[C@@]2(C)C([C@H](OC(=O)c3ccccc3)[C@]3(O)C[C@H](OC(=O)[C@H](O)[C@@H](NC(=O)c4ccccc4)c4ccccc4)C(C)=C1C3(C)C)[C@]1(OC(C)=O)CO[C@@H]1C[C@H]2O (stereo partly specified) | 35.9% (active)

Same assay, conditions: patient-derived ovarian cancer cells, CellTiter-Glo viability, 144 h; at 0.0195 µM; OCI-P5x cells; with rucaparib 20 µM; hits give low values; 100% = cells with rucaparib alone

Compound | viability
O=c1[nH]c(=O)n([C@@H]2C[C@H](O)[C@@H](CO)O2)cc1F | 104%
COc1cccc2c1C(=O)c1c(O)c3c(c(O)c1C2=O)C[C@@](O)(C(C)=O)C[C@H]3O[C@H]1C[C@H](N)[C@H](O)[C@H](C)O1 | 84.2% (active)
C[C@]12CC[C@H]3c4ccc(O)cc4CC[C@H]3[C@@H]1CC[C@H]2O | 109%
CC1=C(/C=C/C(C)=C\C=C\C(C)=C/C(=O)O)C(C)(C)CCC1 | 99% (active)
CC(C)CC(CC(=O)NO)C(=O)N[C@@H](Cc1ccc2ccccc2c1)C(=O)N[C@@H](C)C(=O)NCCN (stereo partly specified) | 84.6% (active)
COc1cccc2c1C(=O)c1c(O)c3c(c(O)c1C2=O)C[C@@](O)(C(=O)CO)C[C@H]3O[C@H]1C[C@H](N)[C@@H](O)[C@H](C)O1 | 92% (active)
COc1ccc(C2=N[C@H](c3ccc(Cl)cc3)[C@@H](c3ccc(Cl)cc3)N2C(=O)N2CCNC(=O)C2)c(OC(C)C)c1 | 96.3% (active)
CO[C@H]1C[C@H]2CC[C@@H](C)[C@@](O)(O2)C(=O)C(=O)N2CCCC[C@H]2C(=O)O[C@H]([C@H](C)C[C@@H]2CC[C@H](OC(=O)C(C)(CO)CO)[C@H](OC)C2)CC(=O)[C@H](C)/C=C(\C)[C@@H](O)[C@@H](OC)C(=O)[C@H](C)C[C@H](C)/C=C/C=C/C=C/1C | 71% (active)
O=C(O)c1cc(I)ccc1NC(=O)[C@H](Cc1ccccc1)NCc1ccccc1 | 95.6% (active)
Nc1ncn([C@@H]2O[C@H](CO)[C@@H](O)[C@@H]2O)c(=O)n1 | 110%
CO[C@H]1C[C@@H]2CC[C@@H](C)[C@@](O)(O2)C(=O)C(=O)N2CCCC[C@H]2C(=O)O[C@H]([C@H](C)C[C@@H]2CC[C@@H](O)[C@H](OC)C2)CC(=O)[C@H](C)/C=C(\C)[C@@H](O)[C@H](OC)C(=O)[C@H](C)C[C@H](C)/C=C/C=C/C=C/1C | 87.8% (active)
CC(=O)OCC(=O)[C@]1(O)[C@H](C)C[C@H]2[C@@H]3CCC4=CC(=O)C=C[C@]4(C)[C@]3(F)[C@H](O)C[C@@]21C | 109%
CC[C@]1(O)C[C@@H]2CN(CCc3c([nH]c4ccccc34)[C@@](C(=O)OC)(c3cc4c(cc3OC)N(C=O)[C@H]3[C@@](O)(C(=O)OC)[C@H](OC(C)=O)[C@]5(CC)C=CCN6CC[C@@]43[C@@H]65)C2)C1 | 57.9% (active)
C[C@@]12CC[C@H]3c4ccc(O)cc4C[C@@H](CCCCCCCCCS(=O)CCCC(F)(F)C(F)(F)F)[C@H]3[C@@H]1CC[C@@H]2O (stereo partly specified) | 116%
CC(=O)O[C@@]1(C(C)=O)CC[C@H]2[C@@H]3C[C@H](C)C4=CC(=O)CC[C@]4(C)[C@@H]3CC[C@@]21C | 104%
CC(=O)O[C@]12CO[C@@H]1C[C@H](O)[C@]1(C)C(=O)[C@H](O)C3=C(C)[C@H](OC(=O)[C@H](O)[C@@H](NC(=O)OC(C)(C)C)c4ccccc4)C[C@](O)([C@H](OC(=O)c4ccccc4)C21)C3(C)C (stereo partly specified) | 56.6% (active)
CCC1=CC2CN(C1)Cc1c([nH]c3ccccc13)[C@@](C(=O)OC)(c1cc3c(cc1OC)N(C)[C@H]1[C@@](O)(C(=O)OC)[C@H](OC(C)=O)[C@]4(CC)C=CCN5CC[C@@]31[C@H]54)C2 (stereo partly specified) | 50.5% (active)
CC(=O)O[C@H]1C(=O)[C@@]2(C)C([C@H](OC(=O)c3ccccc3)[C@]3(O)C[C@H](OC(=O)[C@H](O)[C@@H](NC(=O)c4ccccc4)c4ccccc4)C(C)=C1C3(C)C)[C@]1(OC(C)=O)CO[C@@H]1C[C@H]2O (stereo partly specified) | 63.2% (active)
